Source: PubChem BioAssay
Giardia FBPA inh = qHTS Assay for Inhibitors of Fructose-1,6-bisphosphate Aldolase from Giardia Lamblia. A8B2U2. purified Giardia FBPA. Potency, µM (series often up to 59.6 µM), inactives show at the top dose activity, negative = inhibition, actives largely listed as inhibitors. 290,000 tested, 0.71% active; further: nearly all actives have a fitted effect of over 55% in size
Target sequence (A8B2U2 whole entry, looked up): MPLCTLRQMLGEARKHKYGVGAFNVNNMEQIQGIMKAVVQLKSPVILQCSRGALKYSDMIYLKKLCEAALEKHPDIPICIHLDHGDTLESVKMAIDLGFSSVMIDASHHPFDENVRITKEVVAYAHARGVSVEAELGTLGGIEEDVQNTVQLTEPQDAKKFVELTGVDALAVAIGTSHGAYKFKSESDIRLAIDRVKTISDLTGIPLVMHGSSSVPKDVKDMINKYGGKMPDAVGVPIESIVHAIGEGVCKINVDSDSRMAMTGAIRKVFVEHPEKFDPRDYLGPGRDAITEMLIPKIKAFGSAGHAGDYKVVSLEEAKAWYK
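Giardia FBPA (40 nM reagent) was preincubated 10 min at RT with compound (up to 57.5 uM final), then substrate plus GAPDH/TPI/NAD/arsenate coupling system with diaphorase/resazurin was added; resorufin fluorescence (525/598 nm) was read after 20 min.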
Cruzain Triton = qHTS Assay for Promiscuous and Specific Inhibitors of Cruzain (with detergent); Cruzipain (Trypanosoma cruzi), P25779; purified cruzain, Z-FR-AMC fluorescence, 0.01% Triton; Potency, µM, without a hit: max response, negative = inhibition, usual class: inhibitors; 200,000 tested, 0.43% active;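 further: plate controls were neutral wells for no effect and buffer without enzyme for full effect; nearly all actives have a fitted effect of over 40% in size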
Target sequence (P25779 123-467 limits assumed): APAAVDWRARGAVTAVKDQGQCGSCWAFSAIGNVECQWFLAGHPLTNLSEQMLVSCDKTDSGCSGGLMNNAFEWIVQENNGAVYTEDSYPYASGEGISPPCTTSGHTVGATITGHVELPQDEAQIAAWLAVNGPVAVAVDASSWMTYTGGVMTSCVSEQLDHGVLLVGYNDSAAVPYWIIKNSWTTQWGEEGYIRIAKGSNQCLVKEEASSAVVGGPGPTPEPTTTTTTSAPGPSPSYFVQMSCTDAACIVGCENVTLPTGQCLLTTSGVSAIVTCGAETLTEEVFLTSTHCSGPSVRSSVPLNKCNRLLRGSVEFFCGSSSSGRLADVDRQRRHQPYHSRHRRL
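Detergent-containing arm of a paired screen for aggregation-based inhibition: 0.01% Triton X-100 present. Cruzain at 1.5 nM cleaved 2 uM Z-FR-AMC at pH 5.5 with 5 mM DTT; AMC fluorescence gain over 60 s measured activity.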
Cruzain noTriton = qHTS Assay for Promiscuous and Specific Inhibitors of Cruzain (without detergent) | purified cruzain, Z-FR-AMC fluorescence, no detergent | Cruzipain (Trypanosoma cruzi), P25779 | 200,000 tested, 2.3% active | AID 1476, 2009 | Potency, µM, inactives show max response, negative = inhibition, hits mostly inhibitors;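 further: plate controls were enzyme without inhibitor for no effect and buffer without enzyme for full effect; nearly all actives have a fitted effect of over 40% in size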
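Purified cruzain at 1.5 nM, pre-incubated 15 min with compound at room temperature in 100 mM sodium acetate pH 5.5, 5 mM DTT, 0.00005% Triton X-100. Reaction started with 2 uM Z-FR-AMC; AMC fluorescence increase over 60 s gives rate.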
An asterisk follows results filed as active; ? = inconclusive; · = not tested or not shown. This excerpt belongs to a sample that is enriched for hits. The call rests on the fitted dose curve; in most records, active means well fitted curve in the direction sought with a large enough effect; inconclusive means small, poorly fitted or top-dose-only effect, or another doubt; inactive means no such curve, though single readings can be large; an effect the other way counts as inactive or inconclusive. Unless noted, on the % scale 0 is the no-effect control and ±100 the full control effect; potency means the concentration at half of the fitted maximal effect.

SMILES	Giardia FBPA inh	Cruzain Triton	Cruzain noTriton
Cc1ccc(C)c(N2C(=O)N(Cc3ccccc3C)c3ccccc3S2(=O)=O)c1	·	-0.2%	?
Cc1cc(-c2ccc(C)c(S(=O)(=O)NC(c3cccs3)C(C)C)c2)on1 (stereo not given)	·	-5.0%	-13.4%
Cc1ccc(-c2nc3ccccc3o2)cc1NC(=S)NC(=O)/C=C/c1ccco1	-0.6%	-1.9%	?
COCCn1c(=NC(=O)CN2C(=O)CCC2=O)sc2cc(S(N)(=O)=O)ccc21	6.0%	-6.3%	4.8%
CNc1ccccc(C(=O)/C=C/c2ccccc2OC)c1=O	11.2µM*	-15.6%	8.2%
COc1ccc(CN2C(=O)N(c3ccc(F)cc3)C(=O)C2CC(=O)Nc2cc(OC)cc(OC)c2)cc1 (stereo not given)	·	-4.0%	4.8%
COc1ccc2c(C)c(CCC(=O)NCc3cccc(Cl)c3)c(=O)oc2c1	·	-8.0%	6.8%
COc1cccc(Cn2cnc3c(NS(=O)(=O)c4cc(Cl)ccc4Cl)c(C)c(C)cc32)c1	-1.7%	-6.2%	?
Cc1ccccc1N1CC(c2nc3ccccc3n2Cc2ccc(Br)cc2)CC1=O (stereo not given)	·	-2.7%	4.8%
CCn1c(CN2CCC(C)CC2)nc2cc(NC(=O)COc3ccc([N+](=O)[O-])cc3)ccc21	·	-1.5%	-3.8%
CC(=O)c1ccc(NC(=O)c2ccc(-c3nc(CSc4ccccc4)c(C)o3)cc2)cc1	·	-2.4%	10µM*
O=C(NCc1ccccc1)c1ccc2nc(-c3ccco3)c(-c3ccco3)nc2c1	?	?	7.94µM*
CCOC(=O)c1cc2c(=O)n3ccccc3nc2n(CCCOC)c1=NC(=O)c1c(-c2ccccc2Cl)noc1C	·	0.8%	-4.1%
C=CCC(O)[C@H](Cc1cnc2ccccc2c1)[C@H](/C=C/CCCC)c1ccccc1 (stereo not given in full)	-3.7%	·	·
Cc1cc(NC(=O)CSc2nc3c(sc4ccccc43)c(=O)n2CCc2ccccc2)n[nH]1	-0.7%	7.7%	7.94µM*
CC(=O)Nc1ccc(NC(=O)c2ccc3c(c2)CCN3S(=O)(=O)c2ccc(C)cc2)cc1	·	0.4%	11.7%
c1ccc(OCCSc2nnc3sc4ccccc4n23)cc1	17.7µM*	0.1%	5.5%
O=C(/C=C/c1ccco1)NC(=S)Nc1cccc(-c2nc3ccccc3o2)c1	0.6%	-8.2%	10µM*
COc1cc(NS(=O)(=O)c2ccc(NC(=O)C(C)Oc3ccc(Cl)cc3Cl)cc2)nc(OC)n1 (stereo not given)	·	-19.1%	15.6%
COc1ccc(NS(=O)(=O)c2ccc(-n3nnc4ccccc43)c([N+](=O)[O-])c2)cc1	14.4%	-5.8%	?
COc1cc(CNc2ccc3[nH]c(=O)[nH]c3c2)cc(Cl)c1OCC(=O)NC(C)(C)C	9.98µM*	-2.5%	-6.5%
C[C@H](C(=O)c1ccncc1)c1ccccn1	·	4.5%	?
CC(=O)c1ccc2c(c1)C1C(Cl)C(Sc3ccccc3[N+](=O)[O-])CC1C(c1ccccc1)N2 (stereo not given)	-8.9%	-6.1%	3.98µM*
CCN1CCN(C(=S)c2ccc(SC)cc2)CC1	-2.1%	-7.9%	4.7%
C[C@H](NC(=O)/C(C#N)=C/c1ccc(O)c(O)c1)c1ccccc1	-6.5%	-5.4%	4.8%
SMILES	Giardia FBPA inh	Cruzain Triton	Cruzain noTriton
CCC(=O)N1CCc2cc(CNC(=O)Cc3ccc(F)cc3)ccc21	·	1.8%	-0.2%
COc1ccc(-c2nnc3sc(-c4ccccn4)nn23)cc1	0.6%	2.1%	-9.3%
Cc1cc(NC(=O)CSc2nc3c(sc4ccccc43)c(=O)n2CCCN2CCOCC2)n[nH]1	4.3%	-13.2%	-22.1%
CC(C)=CCCN1CCC(NC(=O)C(O)(c2ccccc2)C2CCCC2)CC1 (stereo not given)	2.6%	·	·
CCCOc1ccc(-c2nn(-c3ccccc3)cc2/C=C2\SC(N)=NC2=O)cc1C	6.4%	-4.7%	12.6µM*
O=C(COC(=O)c1cc([N+](=O)[O-])ccc1NCc1ccccc1)NCc1ccccc1Cl	4.6%	-4.5%	-83.7%
COc1cc(/C=N/NC(=O)c2ccccc2O)ccc1OCC(=O)Nc1ccccc1	-18.8%	·	·
Cc1noc(Cn2c(=O)c3cc4c(cc3n(CC(=O)Nc3cccc(Cl)c3)c2=O)OCO4)n1	·	1.9%	-0.8%
CCN1CCN(CCCNC(=O)c2cc3cc4ccc(OC)cc4nc3o2)CC1	-1.9%	?	?
COc1cccc(OCCSc2nc(N)cc(N)n2)c1	-5.0%	3.8%	-8.3%
CCOc1ccc(C(=O)Nc2cc(-c3ccccc3)no2)cc1	·	-2.4%	20µM*
Cc1ccc(Oc2nc3c(c(=O)n(Cc4ccccc4)c(=O)n3C)n2C)cc1C	·	-6.2%	-8.1%
COCCn1c(=NC(=O)c2ccc(S(=O)(=O)N3CCc4ccccc4C3)cc2)sc2cc(OC)ccc21	4.3%	-3.3%	3.98µM*
CCc1ccc(C2C(C#N)=C(N)SC(N)=C2C#N)cc1	-25.9%	-18.0%	-11.8%
O=C(O)c1cc2ccc3ccccc3c2oc1=O	-14.9%	?	25.1µM*
COc1cccc(Cn2cnc3c(NS(=O)(=O)c4ccc(Cl)cc4Cl)c(C)c(C)cc32)c1	5.8%	2.1%	31.6µM*
CCC(Nc1ncnc2ccc(-c3c(C)noc3C)cc12)c1ccccc1 (stereo not given)	-0.1%	·	·
CN(C)CCC(=O)[C@@]1(O)CC[C@H]2[C@H]3CC=C4C[C@@H](O)CC[C@]4(C)[C@H]3CC[C@]21C	·	-3.0%	4.8%
COC(=O)c1ccccc1NC(=O)C1CCCN(C(=O)c2cnn(-c3ccc(F)cc3)c2-n2cccc2)C1 (stereo not given)	·	-2.5%	-11.0%
CCOC(=O)c1csc(NC(=O)c2cc3ccccc3o2)n1	-7.4%	·	·
CC1(C)C(=O)N(CC(=O)Nc2cccc(F)c2)c2ccc(S(=O)(=O)N3CCCCC3)cc21	·	-5.6%	8.5%
c1ccc(C(NCc2cccnc2)(c2ccccc2)c2ccccc2)cc1	5.5%	·	·
COc1ccc(C(=O)Nc2nnc(S(=O)(=O)N(C)Cc3ccc(F)cc3)s2)cc1OC	8.7%	·	·
Cc1ccc(CNC(=O)CNC(=S)N(Cc2ccccc2)Cc2cccnc2)cc1	8.2%	·	·
CCN(CC)C(=O)CSc1nnc2sc3ccccc3n12	-7.1%	-0.7%	12.8%
